In PubChem BioAssay (NCI):
This is part of a sample that, as a whole, favours compounds with a hit. Of some 83,000 tested, about 20% had one in any assay.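 Single-dose data. Exposure time 48 hours. Values below 10 considered active.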 Values without a mark were called inactive. Calls of active or inactive are those of the source.

System: UACC-62 melanoma
Assay: NCI-60 one-dose screen, 48 h (100 = growth as untreated, 0 = no growth, -100 = all killed)
Conditions: 10 µM unless noted
Procedure: Growth inhibition of the UACC-62 human tumor cell line is measured as a screen for anti-cancer activity. Cells are grown in 96 well plates and exposed to the test compound for 48 hours. Compounds are tested at a single concentration, which is 10^-5 M for most compounds. The reported endpoint is percent growth (GI% or GIPRCNT), where numbers from 0 - 100% represent growth inhibition, and numbers from -100% - 0 represent cell death. For example, a value of 40 represents 60% growth inhibition. A value of 0 means no net growth occurred over the course of the experiment. A value of -40 indicates 40% of cells at the beginning of the experiment died by the end of the experiment. A value of -100 means all cells are dead at the end of the experiment.
NCI-60 Human Tumor Cell Lines Screen was performed using the standard one-dose NCI protocol, which is described in more detail at https://dtp.cancer.gov/discovery_development/nci-60/default.htm.
Compounds with GIPRCNT values below 10 were considered active. Activity score was based on GIPRCNT using the following formula: […]
Score is 0 for GIPRCNT values of 100 or above, 50 for GIPRCNT values of 0, and 100 for GIPRCNT values of -100.

Q: How did the growth turn out when `CNC(=O)Cc1nc(-c2cccc(NS(=O)(=O)c3c(F)cccc3F)c2F)c(-c2ccnc(Nc3ccccc3)n2)s1` was run?
A: 5.51% (active)

Q: For `O=C(Nc1ccc(I)cc1)c1cccc([N+](=O)[O-])c1O`, which growth is on record?
A: 20.8%

Q: How did the growth turn out when `CC1CCN(C(=O)CSc2nc3sc4c(c3c(=O)[nH]2)CCCC4)CC1` was run?
A: 105%

Q: Which growth does the source give for `COc1cc(Br)c(OC)cc1Br` here?
A: 94.8%

Q: How did the growth turn out when `CCOC(=O)C1=C(CSC(=S)N(C2CCCCC2)C2CCCCC2)N(C)C(=O)NC1c1ccccc1` (stereo not given) was run?
A: 46.1%

Q: Which growth does the source give for `CC1=CNNc2c3ncnc-3ncn21` here?
A: 98.6%

Q: For `CCN(C(=O)c1cc2ncccc2[nH]1)[C@H]1CCC[C@@H](NCc2cccc(F)c2)C1`, which growth is on record?
A: 98%

Q: For `COc1ccc(-c2nc3sccn3c2-c2ccnc(NCCCNS(=O)(=O)c3ccc(C)cc3)n2)cc1`, which growth is on record?
A: 10.9%

Q: With `Clc1ccc([I+]c2ccc(Cl)cc2Cl)c(Cl)c1` as the molecule, how does the growth read?
A: 12.3%

Q: With `O=[N+]([O-])c1ccc(S(=O)(=O)N2CCN(c3ccnc4cc(Cl)ccc34)CC2)c([N+](=O)[O-])c1` as the molecule, how does the growth read?
A: 81.8%

Q: How did the growth turn out when `Cc1ccc(S(=O)(=O)OCC(=O)Nc2ccc(C(=O)O)c(O)c2)cc1` was run?
A: 99.9%

Q: `COc1cc2c(cc1OC)C1(C)N(CC2)C(=O)OC1(C)C` (stereo not given) was tested. Which growth did it give?
A: 106%

Q: How did the growth turn out when `O=C(O)c1cn(C2CC2)c2cc(N3CCN(S(=O)(=O)c4ccc(Cl)c(Cl)c4)CC3)c(F)cc2c1=O` was run?
A: 29.6%

Q: With `COc1cc(/C=C\c2cc(OC)c(OC)c(OC)c2)cc(N/C=C\C(=O)c2c[nH]c3ccccc23)c1OC` as the molecule, how does the growth read?
A: 3.34% (active)

Q: `CC(Br)C(O)c1cc2c(cc1Br)OCO2` (stereo not given) was tested. Which growth did it give?
A: 98.9%

Q: For `COc1cc(NC(=O)c2cc3ccccc3nc2Nc2ccc(F)cc2)cc(OC)c1OC`, which growth is on record?
A: 37.5%

Q: `CCCCOc1nc2c(C)cccc2cc1C1CNC(=O)c2ccccc2N1` (stereo not given) was tested. Which growth did it give?
A: 29.1%

Q: With `C=CC(=O)N[C@H](/C=C/C(=O)OCC)Cc1ccc(-c2cc(Cl)cc(Cl)c2)cc1` as the molecule, how does the growth read?
A: 60.9%

Q: How did the growth turn out when `CS(=O)(=O)N(c1cc(-c2ccc3ncnc(Nc4cccc(Cl)c4)c3c2)cnc1Cl)S(C)(=O)=O` was run?
A: -6.31% (active)

Q: How did the growth turn out when `Cc1ccc(C2=NN(c3ccc(S(N)(=O)=O)cc3)C(c3cn(-c4ccccc4)nc3-c3ccccc3)C2)cc1` (stereo not given) was run?
A: 83.5%

Q: How did the growth turn out when `CC(C)(C)c1ccc(S(=O)(=O)Oc2ccc3c4c(c(=O)oc3c2)CCCCC4)cc1` was run?
A: 30.3%

Q: How did the growth turn out when `Cc1cc2c(C(C)C)c(O)c(O)c(C=NCCCCC(=O)O)c2c(O)c1-c1c(C)cc2c(C(C)C)c(O)c(O)c(C=NCCCCC(=O)O)c2c1O` was run?
A: 59.2%

Q: With `COC(=O)CCCCCCN=Cc1c(O)c(O)c(C(C)C)c2cc(C)c(-c3c(C)cc4c(C(C)C)c(O)c(O)c(C=NCCCCCCC(=O)OC)c4c3O)c(O)c12` as the molecule, how does the growth read?
A: 17.7%

Q: Which growth does the source give for `COc1ccc(-c2nc3sccn3c2-c2ccnc(NCCCNS(=O)(=O)c3ccc(F)cc3)n2)cc1` here?
A: -34.4% (active)

Q: With `CN(C)C/C=C/C(=O)Nc1cc2c(Nc3cccc(Cl)c3F)ncnc2cc1OCCOC(F)F` as the molecule, how does the growth read?
A: 53.5%

Q: Which growth does the source give for `COc1ccc(C(=O)c2cc(OC)c(OC)c(OC)c2)cc1/C=C/C(=O)c1ccc2c(c1)OCO2` here?
A: -63.5% (active)

Q: With `O=c1oc2cc(OS(=O)(=O)c3ccccc3)c(Cl)cc2c2c1CCCCCC2` as the molecule, how does the growth read?
A: 70.3%

Q: For `NC(N)=NC(N)=Nc1ccccc1-c1ccccc1`, which growth is on record?
A: 108%

Q: For `O=S(=O)(NCCCNc1nccc(-c2c(-c3ccc(F)c(O)c3)nc3sccn23)n1)c1ccc(Cl)cc1`, which growth is on record?
A: 6.74% (active)

Q: With `Cc1ccc(S(=O)(=O)OC2COCOC2C(OS(=O)(=O)c2ccc(C)cc2)C2OCOCC2OS(=O)(=O)c2ccc(C)cc2)cc1` (stereo not given) as the molecule, how does the growth read?
A: 98.3%

Q: For `COc1cc(NCCCN=C(N)NC(N)=NC(C)C)c2ncccc2c1`, which growth is on record?
A: 90.1%

Q: Which growth does the source give for `O=C(c1c[nH]c2ccccc12)C(Sc1nc2ccccc2c(=O)[nH]1)c1ccccc1` (stereo not given) here?
A: 102%

Q: For `COc1ccc(/C=C/C(=O)OCC(=O)NNC(=O)c2ccccc2)cc1OC`, which growth is on record?
A: 98.4%

Q: Which growth does the source give for `CC(C)[C@H](CO)Nc1nc(Nc2ccc(C(=O)NCCNS(=O)(=O)c3cccc4c(N(C)C)cccc34)c(Cl)c2)c2ncn(C(C)C)c2n1` here?
A: 22.2%

Q: Which growth does the source give for `COc1cc(/C=C2\C=C(c3ccc(F)cc3)N(Cc3ccccc3)C2=O)cc(OC)c1OC` here?
A: 71.6%

Q: `Nc1c(C(=O)Nc2cccc(C(F)(F)F)c2)sc2nc3c(cc12)CCCCCC3` was tested. Which growth did it give?
A: 23.9%

Q: Which growth does the source give for `COc1cc(Cn2c(SCC(=O)Nc3ccc(Cl)cc3)nc3ccccc3c2=O)cc(OC)c1OC` here?
A: 63.3%

Q: `O=C(Nc1ccc(Cl)cc1)c1cc(-c2ccc(F)cc2)c2sc(=O)[nH]c2n1` was tested. Which growth did it give?
A: 26.9%

Q: For `O=c1oc2c([nH]c3ccc4ccccc4c32)c2ccccc12`, which growth is on record?
A: 93.8%

Q: For `O=C(N/N=C/c1c(Cl)cccc1Cl)c1ccccc1Nc1ccnc(C(F)(F)F)c1`, which growth is on record?
A: 55.6%
